Measurements taken from PubChem BioAssay (NCI).
The panel holds about 83,000 compounds, 20% with a hit somewhere; the sample as a whole holds those more often.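 Assay: single dose, 48 h. Readout: percent growth (0 = no net growth; negative = cell death). Active: <10.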 Calls of active or inactive are those of the source.

What was measured:
Assay in all cases: NCI-60 one-dose screen, 48 h (100 = growth as untreated, 0 = no growth, -100 = all killed)
Conditions in all cases: 10 µM unless noted
NCI-H23 lung = system: NCI-H23 lung
NCI-H226 lung = system: NCI-H226 lung
NCI-H322M lung = system: NCI-H322M lung
HOP-62 NSCLC = system: HOP-62 NSCLC
NCI-H460 lung = system: NCI-H460 lung
HOP-92 NSCLC = system: HOP-92 NSCLC
NCI-H522 lung = system: NCI-H522 lung
A549/ATCC NSCLC = system: A549/ATCC NSCLC
786-0 renal = system: 786-0 renal
COLO 205 colon = system: COLO 205 colon

Measured: growth

COc1ccc(C(=O)Nc2ncc(Cc3ccc(F)cc3)s2)cc1
active: NCI-H460 lung 6.59% | NCI-H522 lung -5.3% | COLO 205 colon -16.2%
inactive: NCI-H23 lung 30.7% | NCI-H226 lung 40.9% | NCI-H322M lung 34.6% | HOP-62 NSCLC 28.7% | HOP-92 NSCLC 51.5% | A549/ATCC NSCLC 23.3% | 786-0 renal 27.8%

O=[N+]([O-])C1C(c2ccccc2)C12c1ccccc1-c1ccccc12 (stereo not given)
active: NCI-H23 lung 7.97% | NCI-H460 lung -14.3% | HOP-92 NSCLC -3.91% | NCI-H522 lung -13.8% | A549/ATCC NSCLC 8.59% | 786-0 renal 4.98%
inactive: NCI-H226 lung 15% | NCI-H322M lung 29.3% | HOP-62 NSCLC 34.2% | COLO 205 colon 14.9%

CN(C)CCCC1(c2ccc(F)cc2)OCc2cc(-c3cccc4[nH]ccc34)ccc21 (stereo not given)
inactive: NCI-H23 lung 75.2% | NCI-H226 lung 65.7% | NCI-H322M lung 61.5% | HOP-62 NSCLC 16.2% | HOP-92 NSCLC 30.6% | NCI-H522 lung 28% | A549/ATCC NSCLC 28.3% | 786-0 renal 37%
active: NCI-H460 lung -23.3% | COLO 205 colon -64.2%

O=C1/C(=C/c2ccc(F)cc2)COc2ccc(O)cc21
inactive: NCI-H23 lung 97% | NCI-H226 lung 108% | NCI-H322M lung 94.6% | HOP-62 NSCLC 104% | NCI-H460 lung 98.8% | HOP-92 NSCLC 104% | NCI-H522 lung 75.7% | A549/ATCC NSCLC 92.5% | 786-0 renal 79.8% | COLO 205 colon 94.3%

COc1ccc(C(c2cc(OC)c(OC)c(OC)c2)N2CCN(c3ccccc3)CC2)cc1 (stereo not given)
inactive: NCI-H23 lung 84.4% | NCI-H226 lung 101% | NCI-H322M lung 83.7% | HOP-62 NSCLC 88.9% | NCI-H460 lung 96.9% | HOP-92 NSCLC 86.7% | NCI-H522 lung 56.5% | A549/ATCC NSCLC 85.7% | 786-0 renal 101% | COLO 205 colon 92.7%

CCCCCCCCCCCCCCCC(N)c1ccccc1 (stereo not given)
active: NCI-H23 lung -24.4% | HOP-62 NSCLC -33.9% | NCI-H460 lung -66.8% | 786-0 renal 1.55% | COLO 205 colon -57.8%
inactive: NCI-H226 lung 87.6% | NCI-H322M lung 92.9% | HOP-92 NSCLC 31.4% | NCI-H522 lung 63.5% | A549/ATCC NSCLC 31.9%

O=C(Cn1c(=O)sc2ccccc21)NNS(=O)(=O)c1ccccc1[N+](=O)[O-]
inactive: NCI-H23 lung 98.6% | NCI-H226 lung 101% | NCI-H322M lung 104% | HOP-62 NSCLC 108% | NCI-H460 lung 108% | HOP-92 NSCLC 104% | NCI-H522 lung 88.5% | A549/ATCC NSCLC 103% | 786-0 renal 104% | COLO 205 colon 110%

Cc1cc2c([nH]1)CSc1cc(S(=O)(=O)c3ccccc3)c(=O)[nH]c1-2
inactive: NCI-H23 lung 11.4% [100 µM] | NCI-H226 lung 32.6% [100 µM] | NCI-H322M lung 47.1% [100 µM] | HOP-62 NSCLC 33% [100 µM] | HOP-92 NSCLC 16.3% [100 µM] | NCI-H522 lung 23.3% [100 µM] | A549/ATCC NSCLC 52.2% [100 µM] | 786-0 renal 21.5% [100 µM]
active: NCI-H460 lung 4.49% [100 µM] | COLO 205 colon -40.5% [100 µM]

O=C1Nc2ccccc2/C1=C\c1nc(-c2ccccc2F)n2ccccc12
inactive: NCI-H23 lung 33.2% | NCI-H322M lung 26% | HOP-92 NSCLC 40.4% | A549/ATCC NSCLC 26.5% | COLO 205 colon 72.8%
active: NCI-H226 lung -1.5% | HOP-62 NSCLC -1.47% | NCI-H460 lung -20.4% | NCI-H522 lung -23% | 786-0 renal -34.5%

Oc1c(Cl)cc(Cl)c2ccc(Cn3cc(-c4cc(F)cc(F)c4)nn3)nc12
inactive: NCI-H23 lung 92.3% | NCI-H226 lung 95.1% | NCI-H322M lung 111% | HOP-62 NSCLC 98.9% | NCI-H460 lung 104% | HOP-92 NSCLC 29% | A549/ATCC NSCLC 102% | 786-0 renal 95.6% | COLO 205 colon 70.4%
active: NCI-H522 lung -38.7%

Cc1ccc(-c2nc3nc(-c4ccc(F)cc4)nc(N4CCNCC4)c3o2)cc1
inactive: NCI-H23 lung 94.4% | NCI-H226 lung 116% | NCI-H322M lung 87.7% | HOP-62 NSCLC 77.6% | HOP-92 NSCLC 90.8% | NCI-H522 lung 79.8% | A549/ATCC NSCLC 27.2%
active: NCI-H460 lung -84.6% | 786-0 renal -92.8% | COLO 205 colon -78.1%
